Drawing on PubChem BioAssay (EPA / NIEHS), this text covers outcome and AC50 for twelve compounds.

Several values for one entry are separate records, joined by “and”; a condition that tells them apart may be missing. Equal values may be shown once. Some structures have more than one record in an assay (separate samples or runs), and their calls can disagree. Activity calls are given as the source filed them. How the source made its calls: active means hit-call score of the fitted dose curve at least 0.9, where 1 is the maximum; inactive means score below 0.9.

Read-out in assay [1]: Transforming growth factor beta 1 (TGFb1), TGFB1 (gene 7040)
Put plainly: BSK_KF3CT_TGFb1: BioMAP Diversity Plus: KF3CT Assay for Transforming growth factor beta 1 (TGFb1) Biomarker Activity (AID 2283072). The conditions noted are these: primary human keratinocytes with fibroblasts; actives raise or lower the signal. The procedure, abridged: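 KF3CT co-culture (keratinocytes + fibroblasts), 24 h exposure → TGF-b1 ELISA → bidirectional fit, DMSO = baseline. Parallel SRB total-protein staining (0.1% SRB, 10% TCA fixation, 560 nm) for cytotoxicity.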

Read-out in assay [2]: C-C motif chemokine 2 (Homo sapiens) (UniProt P13500)
Kind of assay: BSK_KF3CT_MCP1: BioMAP Diversity Plus: KF3CT Assay for Monocyte Chemoattractant Protein 1 (MCP1/CCL2) Biomarker Activity (AID 2283073). The conditions noted are these: primary human keratinocytes with fibroblasts; actives raise or lower the signal. The procedure, abridged:
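Human keratinocyte plus foreskin fibroblast primary co-culture exposed to chemical for 24 h. MCP-1 levels measured by ELISA. Bidirectional curve fitting relative to DMSO negative control as baseline.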

Read-out in assay [3]: Matrix Metallopeptidase 9 (MMP9), MMP9 (gene 4318)
Put plainly: BSK_KF3CT_MMP9: BioMAP Diversity Plus: KF3CT Assay for Matrix Metallopeptidase 9 (MMP9) Biomarker Activity (AID 2283074).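 On AC50: MMP9 protein level quantified by ELISA in the co-culture.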 The conditions noted are these: primary human keratinocytes with fibroblasts; actives raise or lower the signal. The procedure, abridged:
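ELISA read-out of MMP-9 at 24 h post-dosing in a co-culture of human skin keratinocytes and foreskin fibroblasts. Gain or loss of signal was fitted in both directions against DMSO.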

Read-out in assay [4]: urokinase plasminogen activator (uPA), PLAU (gene 5328)
Put plainly: BSK_KF3CT_uPA: BioMAP Diversity Plus: KF3CT Assay for urokinase plasminogen activator (uPA) Biomarker Activity (AID 2283075). The conditions noted are these: primary human keratinocytes with fibroblasts; actives raise or lower the signal. The procedure, abridged: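 Skin co-culture (keratinocytes + foreskin fibroblasts), human primary; 24 h post-dose; uPA by ELISA; gain/loss fit vs DMSO baseline.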

Read-out in another assay: CD40, CD40 (gene 958)
Kind of assay: BSK_LPS_CD40: BioMAP Diversity Plus: LPS Assay for CD40 Biomarker Activity (AID 2283076). The conditions noted are these: primary human HUVEC with PBMC; actives raise or lower the signal. The gist of the method: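 Primary human umbilical vein endothelial cells co-cultured with peripheral blood mononuclear cells, LPS-stimulated, were dosed with chemical and read 24 h later. CD40 levels were measured by ELISA and fitted bidirectionally against DMSO as negative control and baseline.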

Read-out in assay [5]: E-selectin (Homo sapiens) (UniProt P16581)
Kind of assay: BSK_LPS_Eselectin: BioMAP Diversity Plus: LPS Assay for Eselectin Biomarker Activity (AID 2283077). The conditions noted are these: primary human HUVEC with PBMC; actives raise or lower the signal. The gist of the method:
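Human umbilical vein endothelial cells co-cultured with peripheral blood mononuclear cells under LPS stimulation; E-selectin measured by ELISA 24 h after chemical dosing. Activity fitted bidirectionally against DMSO as negative control and baseline.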

Read-out in assay [6]: Interleukin-8 (IL8), CXCL8 (gene 3576)
Kind of assay: BSK_LPS_IL8: BioMAP Diversity Plus: LPS Assay for Interleukin-8 (IL8) Biomarker Activity (AID 2283078). The conditions noted are these: primary human HUVEC with PBMC; actives raise or lower the signal. The procedure, abridged:
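Human umbilical vein endothelial cells co-cultured with PBMC were stimulated with LPS; IL-8 levels were measured by ELISA 24 h after chemical dosing. Activity was fitted bidirectionally against DMSO as negative control and baseline.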

Assay [7] is described as follows: BSK_LPS_SRB: Viability Assessment in the BioMAP Diversity Plus: LPS Assay (AID 2283079).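 Further: total protein by sulforhodamine B absorbance as a cytotoxicity measure; measured one day after compound addition.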 The conditions noted are these: primary human HUVEC with PBMC. The gist of the method:
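Human umbilical vein endothelial cells co-cultured with PBMC (LPS system) were dosed for 24 h. Total protein was stained with 0.1% sulforhodamine B after 10% TCA fixation, read at 560 nm, and fitted bidirectionally against DMSO baseline.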

Read-out in assay [8]: Interleukin-1 alpha (IL1a), IL1A (gene 3552)
Put plainly: BSK_LPS_IL1a: BioMAP Diversity Plus: LPS Assay for Interleukin-1 alpha (IL1a) Biomarker Activity (AID 2283080). The conditions noted are these: primary human HUVEC with PBMC; actives raise or lower the signal. The gist of the method: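 Human umbilical vein endothelial cells co-cultured with peripheral blood mononuclear cells were LPS-stimulated and exposed to test chemicals for 24 h. IL-1 alpha was quantified by ELISA, with bidirectional curve fitting against DMSO as the negative control and baseline.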

Read-out in assay [9]: Monocyte Chemoattractant Protein-1 (MCP1), CCL2 (gene 6347)
Kind of assay: BSK_LPS_MCP1: BioMAP Diversity Plus: LPS Assay for Monocyte Chemoattractant Protein-1 (MCP1) Biomarker Activity (AID 2283081).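 On AC50: co-culture stimulated with LPS; secreted MCP-1 protein quantified by ELISA in culture supernatant.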 The conditions noted are these: primary human HUVEC with PBMC; actives raise or lower the signal. The gist of the method: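 HUVEC plus PBMC co-culture (human primary cells, LPS system) exposed to test chemical for 24 h; MCP-1 measured by ELISA. Bidirectional curve fitting against DMSO baseline; parallel SRB total-protein staining flags overt cytotoxicity.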

Chain of E-selectin (Homo sapiens) (P16581 whole entry, looked up): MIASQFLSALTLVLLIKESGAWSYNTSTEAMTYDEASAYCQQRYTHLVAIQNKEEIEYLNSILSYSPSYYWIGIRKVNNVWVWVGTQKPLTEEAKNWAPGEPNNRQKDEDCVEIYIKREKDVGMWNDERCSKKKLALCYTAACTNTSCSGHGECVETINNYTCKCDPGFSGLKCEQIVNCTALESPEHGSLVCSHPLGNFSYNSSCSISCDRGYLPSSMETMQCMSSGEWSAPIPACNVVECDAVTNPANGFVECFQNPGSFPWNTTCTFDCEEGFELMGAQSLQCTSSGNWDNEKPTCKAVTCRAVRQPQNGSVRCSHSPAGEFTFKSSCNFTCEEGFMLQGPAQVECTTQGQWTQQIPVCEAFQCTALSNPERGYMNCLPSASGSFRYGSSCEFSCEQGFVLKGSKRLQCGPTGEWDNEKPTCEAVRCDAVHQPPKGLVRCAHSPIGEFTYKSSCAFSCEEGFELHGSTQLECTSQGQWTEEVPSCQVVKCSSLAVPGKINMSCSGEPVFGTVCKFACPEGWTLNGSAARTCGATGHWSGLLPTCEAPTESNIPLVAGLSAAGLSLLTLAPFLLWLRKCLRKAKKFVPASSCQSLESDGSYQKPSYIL

Turning to `O=C1c2ccccc2C(=O)c2c(O)ccc(O)c21`, the outcome is “inactive” in assay [1]; “inactive” in assay [2]; “inactive” in assay [3]; “inactive” in [4]; “inactive” with CD40, CD40 (gene 958); “inactive” in assay [5]. The outcome in assay [6], in [7], in [8] and in assay [9] was inactive.
For the compound `CC=Cc1ccc(OCC)c(O)c1`, the outcome in assay [1] is “inactive”; in assay [2], “inactive”; in [3], “inactive”; in assay [4], “inactive”; with CD40, CD40 (gene 958) it was “inactive”; in [5], “inactive”. Besides, the outcome in [7], in assay [8] and in assay [9] was inactive.
For `CCCCCCC(CO)CCCC` (centres undefined), the AC50 (usually the concentration giving half of the maximal activity seen) is 32.9 µM (active) and 36.2 µM (active) in assay [2]; 35.1 µM (active) and 36.4 µM (active) in [3]; 30.5 µM (active) and 36.6 µM (active) in [4]. The outcome with CD40, CD40 (gene 958) was “inactive”; in assay [5] it was “inactive”; in assay [6] it was “inactive”; in assay [7], “inactive”; in assay [8], “inactive”; in assay [9] it was “inactive”.
Consider `CC(=O)Nc1ccc(C(=O)CCl)cc1`, for which the AC50 was 28.6 µM (active) in assay [2]; 20 µM (active) in assay [3]; 30 µM (active) in [4]; 5.35 µM (active) with CD40, CD40 (gene 958); 4.61 µM (active) in assay [5]; 3.91 µM (active) in assay [6]. Also, the figures for the half-maximal activity concentration (AC50) in assay [7], in assay [8] and in assay [9] were 9.55 µM (active), 4.52 µM (active) and 5.89 µM (active), respectively.
With `C=C(C)C(=O)OCC(CC)(COC(=O)C(=C)C)COC(=O)C(=C)C`, the outcome in assay [1] is “inactive”; in assay [2] it was “inactive”; in assay [3], “inactive”; in assay [4], “inactive”; with CD40, CD40 (gene 958) it was “inactive”; in [5], “inactive”. In addition, the outcome in [6], in assay [7], in assay [8] and in assay [9] was inactive.
In the case of `C=CC(C)(O)CCC=C(C)C` (centres undefined), the outcome was “inactive” in assay [2]; “inactive” in assay [3]; “inactive” in assay [4]; “inactive” in the assay with CD40, CD40 (gene 958); “inactive” in assay [5]; “inactive” in [6]. For the same compound, the result in assay [7], in [8] and in assay [9] was inactive.
For the compound `CC(CN=Cc1ccccc1O)N=Cc1ccccc1O` (centres undefined), the outcome in assay [2] was “inactive”; in [3] it was “inactive”; in assay [4] it was “inactive”; with CD40, CD40 (gene 958), “inactive”; in assay [5], “inactive”; in assay [6], “inactive”. Moreover, the result in assay [7], in assay [8] and in [9] was inactive. Besides, the AC50 in [6] was 0.151 µM (active).
`CCCCCC(C=O)=Cc1ccccc1`: the result in assay [1] and in [6] was inactive. In addition, the AC50 in assay [2] is 28.8 µM (active); in [3], 34.5 µM (active); in assay [4], 35.9 µM (active); with CD40, CD40 (gene 958), 33.3 µM (active); in assay [5], 31.1 µM (active); in assay [7], 32.8 µM (active). In addition, the results for the AC50 in assay [8] and in assay [9] were 34.3 µM (active) and 32.9 µM (active), respectively.
Consider `CSCCC=O`, for which the outcome in [1] was “inactive”; in assay [2], “inactive”; in assay [3] it was “inactive”; in [4], “inactive”; with CD40, CD40 (gene 958), “inactive”; in assay [5], “inactive”. Moreover, the result in assay [6], in [7] and in assay [9] was inactive.
Turning to `CC(=O)c1c(C)c([N+](=O)[O-])c(C(C)(C)C)c([N+](=O)[O-])c1C`, the outcome in assay [1] is “inactive”; in assay [2] it was “inactive”; in [3], “inactive”; in assay [4], “inactive”; with CD40, CD40 (gene 958), “inactive”; in [5], “inactive”. For the same compound, the result in [6], in assay [7], in assay [8] and in [9] was inactive.
Regarding `Clc1cc(Cl)c(-c2c(Cl)c(Cl)cc(Cl)c2Cl)cc1Cl`, the AC50 was 4.16 µM (active) in assay [1]; 10 µM (active) in assay [2]; 8.51 µM (active) in [3]; 10 µM (active) in assay [4]; 10 µM (active) with CD40, CD40 (gene 958); 8.81 µM (active) in assay [5]. Also, the AC50 in [8] was 12.5 µM (active). Besides, the result in [6], in [7] and in assay [9] was inactive.
For `O=CN1CCOCC1`, the outcome in assay [2] was “inactive”; in assay [3], “inactive”; in [4], “inactive”; with CD40, CD40 (gene 958), “inactive”; in [5], “inactive”; in assay [6] it was “inactive”. Moreover, the result in assay [7], in assay [8] and in assay [9] was inactive.
